Molecules are shown by their SMILES. Values without a mark were called inactive. Results filed as inconclusive are left out. Activity calls are given as the source filed them. Calls come from the whole dose curve; as a rule, active = well fitted curve in the direction sought with a large enough effect; inconclusive = small, poorly fitted or top-dose-only effect, or another doubt; inactive = no such curve, though single readings can be large; an effect the other way counts as inactive or inconclusive.

For assay [1], the system named is Zika virus NS2B-NS3 protease (linked construct). Briefly: Primary screen NINDS Rhodamine qHTS for Zika virus inhibitors (AID 1347160). Note: nearly all actives have a fitted effect of over 55% in size. Note: potency is the fitted concentration of half-maximal effect. The essentials:
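Purified linked NS2B-NS3 protease (NS2B hydrophilic domain joined to NS3 protease by flexible linker), 25 nM in 10 mM Tris-HCl pH 8.0, 0.01% Tween 20. Compounds titrated, 15 min preincubation at room temperature; 1.5 microM Rhodamine110 substrate, FITC fluorescence change over 15 min.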
Background: qHTS replaces the single test concentration by a dilution series.

For assay [2], the target named is Luciferin 4-monooxygenase (Photinus pyralis) (UniProt P08659). The assay can be described thus: Primary firefly luciferase (FLuc) qHTS assay for identification of artifact compounds. (AID 1845220). Note: nearly all actives have a fitted effect of over 60% in size. The settings on record: outcome: dose series up to 54.1 µM unless noted. The essentials: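 Enzymatic FLuc inhibition assay: compounds pre-exposed to luciferin/ATP (10 uM each) for 15 min, then purified P. pyralis enzyme at 10 nM added. Read-out: luminescence at 5 min.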

The test system of assay [3] is Nanoluciferase (engineered Oplophorus gracilirostris luciferase). Briefly: Primary Nanoluciferase (NLuc) qHTS assay for identification of artifact compounds. (AID 1845222).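 Note: NLuc secreted into diluted conditioned medium of S16 cells; 0% = DMSO and -100% = no enzyme.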 The procedure, abridged:
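S16 cell supernatant NLuc, 1:55; cpds qHTS; 15 min RT dark; Nano-Glo substrate 1:100, 5 min; luminescence; Hill fit of % inhibition.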

Assay [4] in a line: Primary redox qHTS assay for identification of artifact compounds. (AID 1845223).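 Note: 0% = DMSO and 100% = reference compound.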 The procedure, abridged:
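Amplex Red (25 uM) and HRP (250 mU/mL) in HBSS, with compounds for 15 min, then 250 uM DTT for 30 min, room temperature, dark. Fluorescence 525/598 nm read; normalized to DMSO and 10 uM DA3003; Hill fit.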

The subject of another assay is HaCat. The assay can be described thus: Cytotoxic Profiling of Annotated Libraries Using Quantitative High-Throughput Screening (AID 1296008). For max response: % is set by controls: 0 for no effect and ±100 for the full control effect. Note: nearly all actives have a fitted effect of over 60% in size. Note: potency is the fitted concentration of half-maximal effect. To be noted: Five cell lines viability, CellTiter-Glo ATP luminescence, 48-72 h; max response: active compounds read low. The procedure, abridged:
(§1)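 Cells exposed to compounds for 48 or 72 hr at 37 degrees Celsius. Viability read as ATP-coupled luminescence with CellTiter-Glo after 10 min at room temperature.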
(ATP-based viability assays read luminescence as a measure of living cells.)

The test system of the next assay is NIH3T3. The assay is described as above. The settings on record: Five cell lines viability, CellTiter-Glo ATP luminescence, 48-72 h; max response: active compounds read low. The procedure, abridged: as §1
Another assay relates to C33A. The assay can be described thus: Primary qHTS to identify gynecologic anti-cancer compounds using libraries of approved drugs and bioactive compounds (AID 1345084). Note: nearly all actives have a fitted effect of over 55% in size. Note: potency is the fitted concentration of half-maximal effect. To be noted: Gynecologic cancer cell panel viability, ATPlite luminescence, 48 h; series mostly up to 57.5 µM. The procedure, abridged:
(§2)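 Five-point cytotoxicity, 48 h drug exposure at 37 C, 5% CO2, on cells seeded 16 h beforehand. ATP content read by ATPlite luminescence.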

Another assay deals with CAOV3. The description is as above. The settings on record: Gynecologic cancer cell panel viability, ATPlite luminescence, 48 h; series mostly up to 57.5 µM. The essentials: as §2
The next assay relates to CASKI. The assay is described as above. The settings on record: Gynecologic cancer cell panel viability, ATPlite luminescence, 48 h; series mostly up to 57.5 µM. The essentials:
as §2

A further assay concerns Es-2. The assay is described as above. The settings on record: Gynecologic cancer cell panel viability, ATPlite luminescence, 48 h; series mostly up to 57.5 µM. The procedure, abridged: as §2
In the next assay the test system is Hek293T. Described as above. The settings on record: Gynecologic cancer cell panel viability, ATPlite luminescence, 48 h, control line for the selectivity index; series mostly up to 57.5 µM. The essentials: as §2
The test system of a further assay is JEG-3. The assay is described as above. To be noted: Gynecologic cancer cell panel viability, ATPlite luminescence, 48 h; series mostly up to 57.5 µM. The procedure, abridged: as §2
The subject of the next assay is OV90. The description is as above. To be noted: Gynecologic cancer cell panel viability, ATPlite luminescence, 48 h; series mostly up to 57.5 µM. The essentials:
as §2

A further assay relates to PA-1. The description is as above. The settings on record: Gynecologic cancer cell panel viability, ATPlite luminescence, 48 h; series mostly up to 57.5 µM. The procedure, abridged:
as §2

The next assay relates to Tov-21-G. The assay is described as above. To be noted: Gynecologic cancer cell panel viability, ATPlite luminescence, 48 h; series mostly up to 57.5 µM. The procedure, abridged: as §2
Another assay concerns Tov112D. The assay is described as above. The settings on record: Gynecologic cancer cell panel viability, ATPlite luminescence, 48 h; series mostly up to 57.5 µM. The essentials: as §2
The target of assay [5] is Calcium and integrin-binding protein 1 (Homo sapiens) (UniProt Q99828). Briefly: Primary qHTS for Identification of Calcium Integrin Binding Protein 1 (CIB1) Competitor (AID 1508620).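 Note: GST tagged CIB1 binding a fluorescein labelled alphaIIb integrin peptide tracer; top concentration of the series differs between compounds; % is set by controls: 0 for no effect and ±100 for the full control effect.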 The procedure, abridged:
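Fluorescence polarization competition: GST-tagged CIB1 (1 uM final) preincubated with compound 15 min at room temperature, then FITC-labelled alphaIIb peptide (100 nM final) added. After 15 min at room temperature, polarization read at Ex 480/Em 540.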

The target of assay [6] is Phospholipid hydroperoxide glutathione peroxidase GPX4 (Homo sapiens) (UniProt P36969). The assay can be described thus: Primary qHTS Assay for Inhibitors of Recombinant Selenoprotein Glutathione Peroxidase 4 (GPX4) (AID 1845192). Note: % is set by controls: 0 for no effect and ±100 for the full control effect; nearly all actives have a fitted effect of over 65% in size. The essentials: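 GR-coupled assay: recombinant GPX4 preincubated 30 min with compound at room temperature; final 200 nM GPX4, 1 mM GSH, 0.5 mM cumene hydroperoxide, 0.5 mM NADPH, 100 nM GR, 0.01% BSA, pH 7.5 Tris. NADPH fluorescence (340/450 nm) read at 0 and 15 min.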

Assay [7] can be described thus: Primary fluorescence-based thiol-reactive (MSTI) qHTS assay for identification of artifact compounds. (AID 1845221).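 Note: thiol-reactive compounds lower the probe fluorescence signal; nearly all actives have a fitted effect of over 65% in size.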 The procedure, abridged: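 Thiol-reactive compounds detected by quenching of 4 uM MSTI fluorescence (525/598 nm) after 1 h room-temperature dark incubation in PBS pH 7.4, 2% DMSO. qHTS titration; percent inhibition Hill-fitted against Acetyl-MSTI/MSTI controls.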

Assay [8] deals with Glutathione peroxidase 1 (Homo sapiens) (UniProt P07203). The assay can be described thus: Primary qHTS Assay for Inhibitors of Recombinant Selenoprotein Glutathione Peroxidase 1 (GPX1) (AID 1845191). Note: % is set by controls: 0 for no effect and ±100 for the full control effect; nearly all actives have a fitted effect of over 65% in size. The essentials:
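GR-coupled assay: compounds preincubated 30 min at room temperature with GPX1, then reaction started with CHP; final 10 nM GPX1, 1 mM GSH, 0.5 mM CHP, 0.5 mM NADPH, 100 nM GR, 0.01% BSA, pH 7.5 Tris buffer. NADPH fluorescence (340/450 nm) read at 0 and 15 min.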

Sequence of Glutathione peroxidase 1 (Homo sapiens) (P07203 whole entry, looked up): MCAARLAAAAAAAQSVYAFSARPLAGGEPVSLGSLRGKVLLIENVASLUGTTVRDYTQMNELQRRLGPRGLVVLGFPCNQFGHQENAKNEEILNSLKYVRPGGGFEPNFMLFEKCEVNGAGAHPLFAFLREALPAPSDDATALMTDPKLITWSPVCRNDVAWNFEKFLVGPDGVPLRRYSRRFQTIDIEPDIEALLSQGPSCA
Sequence of Calcium and integrin-binding protein 1 (Homo sapiens) (Q99828 whole entry, looked up): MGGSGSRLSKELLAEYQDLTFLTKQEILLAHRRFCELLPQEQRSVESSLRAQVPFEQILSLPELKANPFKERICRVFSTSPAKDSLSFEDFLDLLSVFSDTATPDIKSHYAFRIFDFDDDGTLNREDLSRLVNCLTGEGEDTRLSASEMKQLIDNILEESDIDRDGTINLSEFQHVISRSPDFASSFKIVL
Sequence of Phospholipid hydroperoxide glutathione peroxidase GPX4 (Homo sapiens) (P36969 whole entry, looked up): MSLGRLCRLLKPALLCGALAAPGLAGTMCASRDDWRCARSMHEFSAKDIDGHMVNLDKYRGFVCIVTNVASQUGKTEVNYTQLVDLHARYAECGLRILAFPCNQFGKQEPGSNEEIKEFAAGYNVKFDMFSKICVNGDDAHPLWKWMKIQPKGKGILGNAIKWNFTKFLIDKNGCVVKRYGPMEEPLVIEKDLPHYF

With `CC(C)=CCC[C@]1(C)C=Cc2c(O)c3c(c(CC=C(C)C)c2O1)O[C@]12C(=C[C@@H]4CC1C(C)(C)O[C@@]2(C/C=C(/C)C(=O)O)C4=O)C3=O`, the Potency in assay [1] is 2820 nM (active); in the assay with HaCat it was 4610 nM (active); in the assay on NIH3T3, 1160 nM (active); with C33A, 5620 nM (active); in the assay on CAOV3 it was 3160 nM (active); in the assay with CASKI, 2240 nM (active). In addition, the Potency in the assay on Es-2 is 3160 nM (active); with Hek293T, 5620 nM (active); with JEG-3, 3980 nM (active); in the assay on OV90, 5010 nM (active); in the assay on PA-1 it was 4470 nM (active); with Tov-21-G, 7940 nM (active). In addition, the Potency in the assay on Tov112D is 5010 nM (active). Besides, in assay [2], the call was inactive. Also, the Potency result in assay [3] and in [4] was “inactive” each time.

As to `CCCCCn1cc(C(=O)Cc2ccccc2OC)c2ccccc21`, the Potency entry (in [1]; in assay [5]; in [6]; in [7]; in [3]; with C33A) was “inactive” throughout. In addition, the Potency entry with CASKI, in the assay on Es-2, with Hek293T, with JEG-3, in the assay with OV90 and in the assay with PA-1 was “inactive” in each case. For the same molecule, the Potency entry in the assay with Tov-21-G and with Tov112D was “inactive” throughout. The outcome in [2] was inactive. Also, the max response in the assay with HaCat was -10.3%; in the assay on NIH3T3, -7.87%.

Turning to `COC1CC(OC2CCC3(C=O)C(CCC4C3CCC3(C)C(C5=CC(=O)OC5)CCC43O)C2)OC(C)C1O` (configuration not stated), the Potency entry in assay [5], in assay [8], in assay [6] and in assay [3] was “inactive” each time. In assay [2], the outcome is “inactive [at 25.7 µM]”. In addition, the Potency was 2820 nM (active) in the assay on HaCat; 141 nM (active) in the assay with C33A; 316 nM (active) in the assay with CAOV3; 1000 nM (active) with CASKI; 251 nM (active) in the assay with Es-2; 251 nM (active) with Hek293T. Moreover, the Potency was 631 nM (active) in the assay on JEG-3; 1000 nM (active) in the assay on OV90; 199 nM (active) in the assay with PA-1; 178 nM (active) in the assay with Tov-21-G; 100 nM (active) in the assay on Tov112D. Also, in the assay on NIH3T3, the max response is 0.727%.

Take `C/C1=C/[C@@H](C)C/C=C/[C@H]2[C@@H]3O[C@]3(C)[C@@H](C)[C@H]3[C@H](Cc4c[nH]c5ccccc45)NC(=O)[C@]32C(=O)/C=C\C(=O)[C@@H]1O`: the Potency result (in assay [1]; in assay [5]; in assay [8]; in [3]; in [4]; in the assay on C33A) was “inactive” in each case. Also, the Potency result in the assay with CAOV3, in the assay on CASKI, in the assay on Es-2, in the assay on Hek293T, in the assay with JEG-3 and in the assay on OV90 was “inactive” throughout. Moreover, the Potency entry with PA-1, in the assay with Tov-21-G and in the assay on Tov112D was “inactive” each time. Also, in assay [2], the outcome was inactive. The Potency in the assay on NIH3T3 was 1590 nM (active).

For `COc1ccc(C23CCC(=O)C=C2N(C)CC3)cc1OC` (configuration not stated), the Potency entry (in [1]; in assay [8]; in [7]; in assay [3]; in assay [4]; in the assay with C33A) was “inactive” each time. In addition, the Potency entry with CAOV3, in the assay on Es-2, with Hek293T, in the assay with OV90, with PA-1 and in the assay with Tov-21-G was “inactive” throughout. The Potency entry in the assay with Tov112D was “inactive”. Further, the outcome in [2] was inactive. In addition, the max response with NIH3T3 was -27.9%.
